Results reported in PubChem BioAssay (NCATS).
Where “and” joins values, the source holds several entries; their conditions need not be identical. Equal values may be shown once. Inconclusive results are not listed. Calls of active or inactive are those of the source. Unless noted, the call rests on the fitted dose curve; in most records, active means well fitted curve in either direction with a large enough effect (not every such curve was filed as active); inconclusive means small, poorly fitted or top-dose-only effect, or another doubt; inactive means flat fitted curve, though single readings scatter.

Assays:
[1] = AP1 Signaling Pathway (AID 357); details: ME-180 AP-1-bla reporter, EGF-induced, beta-lactamase ratio, 5 h; at 7.69 µM (top of the series) unless noted;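 further: ME-180 reporter cells stimulated with EGF at its EC50 level; on the % scale 0 is the no-effect control and ±100 the full control effect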
Outline: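 Read-out was the 460nm/530nm emission ratio (excitation 405nm) after CCF4 loading for 2.5 hours at room temperature. Cells carried an AP-1-driven beta-lactamase reporter, were stimulated with EC50 EGF plus compound for 5 hours, and AC50 values came from titrations.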

[2] = molecular target: Cytochrome P450 1A2 (Homo sapiens) (UniProt P05177); test: p450-cyp1a2 (AID 410; calls by dose curve; further: potency means the concentration at half of the fitted maximal effect;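 on activity change, negative = inhibition: -100% = full effect of reference inhibitor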)
Cytochrome P450 1A2 (Homo sapiens), sequence (P05177 whole entry, looked up): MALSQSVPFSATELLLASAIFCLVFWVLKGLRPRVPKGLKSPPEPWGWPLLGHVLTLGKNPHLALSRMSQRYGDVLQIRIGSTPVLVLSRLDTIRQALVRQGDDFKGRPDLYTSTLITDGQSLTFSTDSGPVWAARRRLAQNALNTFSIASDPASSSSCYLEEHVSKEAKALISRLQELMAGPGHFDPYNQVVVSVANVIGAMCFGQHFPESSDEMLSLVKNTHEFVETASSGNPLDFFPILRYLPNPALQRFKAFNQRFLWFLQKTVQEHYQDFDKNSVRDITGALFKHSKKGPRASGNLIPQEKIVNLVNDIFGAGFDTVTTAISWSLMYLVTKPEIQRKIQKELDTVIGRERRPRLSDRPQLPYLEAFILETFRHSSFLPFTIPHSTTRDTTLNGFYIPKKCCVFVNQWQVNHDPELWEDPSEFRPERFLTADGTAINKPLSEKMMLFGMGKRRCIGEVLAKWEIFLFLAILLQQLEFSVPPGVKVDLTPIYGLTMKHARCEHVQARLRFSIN
Outline: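 Read-out is luminescence from luciferin produced by CYP1A2 demethylation of Luciferin-ME (100uM, at Km). Detection reagent stopped the 60 min NADPH-dependent reaction; signals were normalized to 57 uM furafylline.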

[3] = Stat Signaling Pathway (AID 446); details: ME-180 (cervical carcinoma) SIE beta-lactamase reporter, IL-6 stimulated, 5 h; at 7.69 µM (top of the series) unless noted;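 further: ME-180 cervical cancer cells given 40 pM IL-6 alongside compound; SIE-controlled beta-lactamase reporter measured as 460/530 nm FRET emission ratio; on the % scale 0 is the no-effect control and ±100 the full control effect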
Outline: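 Normalization used AC90 stimulation (300 pM IL-6) and AC90 inhibition (125 nM pan-JAK inhibitor at 40 pM IL-6). The underlying signal is SIE-driven beta-lactamase in ME-180 cells after 5 h IL-6 exposure with compound.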

[4] = molecular target: Glucocorticoid receptor (Homo sapiens) (UniProt P04150); test: GR-GFP Redistribution (AID 450;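 active means compounds whose dose series gives a full or clear partial fitted curve of increased nuclear translocation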; further: potency means the concentration at half of the fitted maximal effect); details: U2OS GR-GFP nuclear translocation, laser cytometry, 2 h
Glucocorticoid receptor (Homo sapiens), sequence (P04150 whole entry, looked up, the tested form may be a part): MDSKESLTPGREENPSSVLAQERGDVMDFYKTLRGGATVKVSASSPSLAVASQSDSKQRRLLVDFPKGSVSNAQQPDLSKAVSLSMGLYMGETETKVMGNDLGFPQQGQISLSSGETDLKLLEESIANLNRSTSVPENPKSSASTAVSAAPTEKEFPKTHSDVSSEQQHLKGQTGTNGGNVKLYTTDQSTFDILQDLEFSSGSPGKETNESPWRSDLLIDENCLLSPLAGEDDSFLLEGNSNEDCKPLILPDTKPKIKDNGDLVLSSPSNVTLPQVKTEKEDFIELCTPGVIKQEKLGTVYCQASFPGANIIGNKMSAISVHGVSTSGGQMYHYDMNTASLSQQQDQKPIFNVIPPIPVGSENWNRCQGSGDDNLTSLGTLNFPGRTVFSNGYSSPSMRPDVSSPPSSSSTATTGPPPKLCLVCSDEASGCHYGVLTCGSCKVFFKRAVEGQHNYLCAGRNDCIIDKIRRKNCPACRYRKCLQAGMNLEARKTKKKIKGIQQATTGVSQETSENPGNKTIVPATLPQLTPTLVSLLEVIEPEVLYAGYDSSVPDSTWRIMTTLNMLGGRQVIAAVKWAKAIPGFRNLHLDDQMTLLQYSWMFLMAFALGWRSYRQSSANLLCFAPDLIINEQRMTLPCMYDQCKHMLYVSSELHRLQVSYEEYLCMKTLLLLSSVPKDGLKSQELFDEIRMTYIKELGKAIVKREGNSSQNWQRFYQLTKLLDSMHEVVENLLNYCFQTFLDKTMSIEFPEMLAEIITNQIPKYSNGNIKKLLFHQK

[5] = molecular target: Glucocorticoid receptor (Homo sapiens) (UniProt P04150); test: GR-EFC Redistribution (AID 451; calls by dose curve; further: potency means the concentration at half of the fitted maximal effect); details: CHO-K1 GR-EFC translocation, beta-gal luminescence, 2 h
Outline: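 CHO-K1 cells expressing nuclear EA and GR-ED fragments of b-gal; compounds titrated up to 46 uM final, 2 h at 37 C. GR nuclear translocation read as complemented b-gal luminescence after 1 h RT detection.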

[6] = molecular target: Mitogen-activated protein kinase 10 (Mus musculus) (UniProt Q61831); test: JNK3 AlphaScreen Assay (AID 530);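 further: kinase came from lysate of stimulated human HepG2 cells; signal reports phosphorylation of biotinylated GST-cJun 1-79 at Ser73 with 10 µM ATP; on the % scale 0 is the no-effect control and ±100 the full control effect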
Outline: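 HepG2 lysate (IL-1b/TNFa pre-activated) + biotin-GST-cJun 1-79 + anti-pSer73 cJun; cpd titration, 15 min RT; ATP 10 uM start; Tris pH 7.6, MgCl2, DTT, vanadate; beads in EDTA buffer; AlphaScreen.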

[7] = molecular target: 3',5'-cyclic-AMP phosphodiesterase 4B (Homo sapiens) (UniProt Q07343); test: qHTS Assay for Inhibitors of PDE-IV (AID 607; active means well fitted activation curve with a large enough effect in the main read-out, with a control signal flat, not every such curve was filed as active; further: % of control where 0% means no effect)
3',5'-cyclic-AMP phosphodiesterase 4B (Homo sapiens), sequence (Q07343 whole entry, looked up): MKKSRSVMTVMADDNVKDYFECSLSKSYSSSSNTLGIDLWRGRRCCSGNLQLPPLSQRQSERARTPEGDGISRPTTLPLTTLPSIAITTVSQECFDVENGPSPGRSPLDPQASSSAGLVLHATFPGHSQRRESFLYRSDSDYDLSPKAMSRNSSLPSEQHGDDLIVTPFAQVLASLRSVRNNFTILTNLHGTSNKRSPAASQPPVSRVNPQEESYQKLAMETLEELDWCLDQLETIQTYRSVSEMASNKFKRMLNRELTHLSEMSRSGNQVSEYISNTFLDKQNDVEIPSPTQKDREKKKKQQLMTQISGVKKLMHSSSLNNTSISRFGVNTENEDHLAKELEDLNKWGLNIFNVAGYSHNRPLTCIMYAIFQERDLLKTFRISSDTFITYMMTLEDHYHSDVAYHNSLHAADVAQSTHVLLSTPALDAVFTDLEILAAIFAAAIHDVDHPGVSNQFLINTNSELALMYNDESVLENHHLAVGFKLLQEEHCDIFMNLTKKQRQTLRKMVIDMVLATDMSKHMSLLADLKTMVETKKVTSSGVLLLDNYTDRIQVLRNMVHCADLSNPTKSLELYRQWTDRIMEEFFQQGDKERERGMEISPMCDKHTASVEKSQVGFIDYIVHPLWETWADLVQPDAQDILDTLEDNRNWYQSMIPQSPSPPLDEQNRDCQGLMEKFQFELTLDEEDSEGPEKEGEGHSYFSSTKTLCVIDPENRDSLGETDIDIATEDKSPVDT
Outline: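 HEK293 ACTOne cells with CNG channel (1000/well), endogenous PDE4; membrane potential dye, compounds up to 22.9 uM final. Fluorescence Ex 535/Em 590; RO 20-1724 (100 uM final) as reference.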

[8] = molecular target: Guanine nucleotide-binding protein G(i) subunit alpha-1 (Homo sapiens) (UniProt P63096); test: qHTS Assay for Inhibitors of RGS12 GoLoco Motif Activity (Green Fluorophore) (AID 879; active means well fitted curve in the direction sought with a large enough effect; an effect the other way counts as inactive or inconclusive;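 further: 0% = labeled peptide with Gαi1 and full inhibition = labeled peptide alone without protein; negative values mean loss of peptide binding seen as reduced polarization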)
Outline: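 A drop in FITC polarization marked displacement of the FITC-tagged RGS12 GoLoco peptide (10 nM) from Gαi1 (50 nM). Compounds were incubated 10 min at room temperature in Tris pH 7.5 buffer containing 150 mM NaCl, 0.1 mM GDP and 0.05% NP40; unlabeled peptide titration served as control.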

[9] = molecular target: Cytochrome P450 3A4 (Homo sapiens) (UniProt P08684); test: qHTS Assay for Inhibitors and Substrates of Cytochrome P450 3A4 (AID 884; active means well fitted curve in the direction sought with a large enough effect; an effect the other way counts as inactive or inconclusive; further: on the % scale 0 is the no-effect control and ±100 the full control effect; nearly all actives have a fitted effect of over 50% in size)
Outline: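 Luminescent readout of luciferin produced by CYP3A4 (20 nM) dealkylation of Luciferin-PPXE, 25 uM (its KM). NADPH-driven reaction ran 60 min at RT after 10 min compound preincubation; data scaled to 57 uM ketoconazole as 100% inhibition.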

[10] = qHTS Assay for Identification of Small Molecule Agonists for Thrombopoietin (TPO) Signaling Pathway (AID 917; active means well fitted curve in the direction sought with a large enough effect; an effect the other way counts as inactive or inconclusive; further: on the % scale 0 is the no-effect control and ±100 the full control effect)
Outline: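 First, Ba/F3 cells with human TPO receptor were held overnight without IL-3. Next, compounds and TPO (26 pM final) were added. After 24 hrs at 37 C, luciferase detection reagent was added and luminescence measured following 10 min at room temperature.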

[11] = molecular target: Muscarinic acetylcholine receptor M1 (Rattus norvegicus) (UniProt P08482); test: qHTS Assay for Antagonists of Acetylcholine Muscarinic M1 Receptor: Measurement of IP-One Response (AID 944; active means well fitted curve in the direction sought with a large enough effect; an effect the other way counts as inactive or inconclusive; further: nearly all actives have a fitted effect of over 75% in size)
Muscarinic acetylcholine receptor M1 (Rattus norvegicus), sequence (P08482 whole entry, looked up): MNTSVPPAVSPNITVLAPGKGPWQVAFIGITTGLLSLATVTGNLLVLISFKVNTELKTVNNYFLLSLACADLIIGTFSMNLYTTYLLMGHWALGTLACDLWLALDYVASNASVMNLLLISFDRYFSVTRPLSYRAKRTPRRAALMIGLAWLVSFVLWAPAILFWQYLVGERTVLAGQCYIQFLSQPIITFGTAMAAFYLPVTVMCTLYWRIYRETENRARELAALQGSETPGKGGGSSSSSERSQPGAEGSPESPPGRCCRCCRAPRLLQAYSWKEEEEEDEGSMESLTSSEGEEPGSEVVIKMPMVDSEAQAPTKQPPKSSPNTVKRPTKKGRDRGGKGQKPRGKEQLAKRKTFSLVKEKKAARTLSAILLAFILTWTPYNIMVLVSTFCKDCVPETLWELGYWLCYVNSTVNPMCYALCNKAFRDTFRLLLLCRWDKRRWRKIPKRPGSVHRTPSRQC
Outline: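 Antagonism was measured as loss of carbachol-driven (EC80) IP1 accumulation in CHO cells carrying rat M1, using a homogeneous IP-One TR-FRET kit read at 620 and 665 nm.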

[12] = molecular target: Pyruvate kinase (Leishmania mexicana) (UniProt Q27686); test: qHTS Validation Assay for Inhibitors of Leishmania Mexicana Pyruvate Kinase (AID 945; active means well fitted curve in the direction sought with a large enough effect; an effect the other way counts as inactive or inconclusive;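 further: 0% = DMSO only neutral control wells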)
Pyruvate kinase (Leishmania mexicana), sequence (Q27686 2-499 E452W): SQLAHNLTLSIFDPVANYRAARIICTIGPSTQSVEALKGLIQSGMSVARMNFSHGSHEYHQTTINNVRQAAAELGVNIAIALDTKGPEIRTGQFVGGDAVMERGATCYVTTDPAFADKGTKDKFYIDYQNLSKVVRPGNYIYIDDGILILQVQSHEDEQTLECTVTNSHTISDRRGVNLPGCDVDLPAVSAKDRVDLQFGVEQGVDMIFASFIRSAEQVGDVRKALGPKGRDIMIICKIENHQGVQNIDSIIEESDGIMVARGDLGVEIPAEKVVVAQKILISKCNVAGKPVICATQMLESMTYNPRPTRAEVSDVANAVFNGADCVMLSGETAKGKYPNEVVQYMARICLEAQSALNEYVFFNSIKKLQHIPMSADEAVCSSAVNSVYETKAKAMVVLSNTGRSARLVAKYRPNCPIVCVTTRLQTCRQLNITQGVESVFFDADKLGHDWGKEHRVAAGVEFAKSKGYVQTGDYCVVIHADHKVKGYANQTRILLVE
Outline: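 Substrate mix (0.5 mM PEP, 0.1 mM ADP, 7 mM MgCl2, 50 mM KCl, pH 7.2 imidazole) received compound by pin tool, then 0.2 nM LmPYK E451W. After 1 h at room temperature, PKLight was added and luminescence measured.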

[13] = molecular target: Pyruvate kinase PKM (Homo sapiens) (UniProt P14618); test: qHTS Assay for Activators of Human Muscle Pyruvate Kinase (AID 954; active means well fitted curve in the direction sought with a large enough effect, not every such curve was filed as active;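 further: 0% = uninhibited enzyme and -100% = no enzyme or full thiadiazolimine inhibition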)
Pyruvate kinase PKM (Homo sapiens), sequence (P14618 whole entry, looked up): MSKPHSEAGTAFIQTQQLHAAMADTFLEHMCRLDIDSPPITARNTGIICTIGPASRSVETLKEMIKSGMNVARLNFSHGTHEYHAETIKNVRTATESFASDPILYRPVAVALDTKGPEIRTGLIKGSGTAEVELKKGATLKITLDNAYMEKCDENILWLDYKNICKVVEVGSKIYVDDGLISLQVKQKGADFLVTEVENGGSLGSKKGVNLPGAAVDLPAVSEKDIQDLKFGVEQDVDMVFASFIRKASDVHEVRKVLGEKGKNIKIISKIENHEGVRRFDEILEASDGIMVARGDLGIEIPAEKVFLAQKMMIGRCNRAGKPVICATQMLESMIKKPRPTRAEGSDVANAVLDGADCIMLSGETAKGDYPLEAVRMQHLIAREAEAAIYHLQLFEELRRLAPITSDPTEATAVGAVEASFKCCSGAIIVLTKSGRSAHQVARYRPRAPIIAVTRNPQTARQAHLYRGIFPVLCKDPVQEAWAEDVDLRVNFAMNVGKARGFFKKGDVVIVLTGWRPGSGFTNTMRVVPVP
Outline: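 Compound pinned into substrate mix (0.5 mM PEP, 0.1 mM ADP), then 0.1 nM PKM2 added; 1 h, RT. Stop/detection luciferase reagent added, luminescence read. Normalized to no-inhibition and no-enzyme or reference-inhibitor controls.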

[14] = molecular target: Alpha-galactosidase A (Homo sapiens) (UniProt P06280); test: Counterscreen for Glucocerebrosidase Inhibitors: qHTS Assay for Human alpha-Galactosidase at pH 4.5 (AID 992; active means well fitted curve in the direction sought with a large enough effect; an effect the other way counts as inactive or inconclusive; further: 0% is about no effect)
Alpha-galactosidase A (Homo sapiens), sequence (P06280 whole entry, looked up): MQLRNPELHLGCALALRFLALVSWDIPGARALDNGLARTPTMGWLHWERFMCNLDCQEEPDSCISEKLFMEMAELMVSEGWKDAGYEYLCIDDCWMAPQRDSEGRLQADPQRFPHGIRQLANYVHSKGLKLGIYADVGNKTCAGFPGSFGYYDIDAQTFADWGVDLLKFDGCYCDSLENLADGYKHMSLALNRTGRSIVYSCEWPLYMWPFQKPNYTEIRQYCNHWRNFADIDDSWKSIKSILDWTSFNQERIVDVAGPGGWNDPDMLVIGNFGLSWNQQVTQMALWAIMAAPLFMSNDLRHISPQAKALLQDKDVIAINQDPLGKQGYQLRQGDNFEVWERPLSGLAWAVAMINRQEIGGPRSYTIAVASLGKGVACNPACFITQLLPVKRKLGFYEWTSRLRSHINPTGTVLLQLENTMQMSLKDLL
Outline: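 Steps: enzyme (2 nM final), then compound across 0.7 nM to 77 uM, then 80 uM fluorogenic galactopyranoside substrate; incubate 20 min at room temperature; quench at pH 10; measure fluorescence at 365/440 nm.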

[15] = molecular target: alpha-glucosidase (Oryza sativa, rice) (UniProt Q653V4); test: Counterscreen for Glucocerebrosidase Inhibitors: qHTS Assay for Rice alpha-Glucosidase at pH 5.0 (AID 997; active means well fitted curve in the direction sought with a large enough effect; an effect the other way counts as inactive or inconclusive;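 further: 0% = full activity with enzyme and -100% = basal without enzyme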)
Outline: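 Endpoint fluorogenic assay at pH 5.0: compounds (0.7 nM to 77 uM) titrated against 4 nM rice enzyme and 400 uM 4-MU-alpha-glucoside for 20 min at room temperature; NaOH/glycine stop, read ex 365/em 440 nm, Hill-fitted AC50.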

[16] = NFAT Signaling Pathway (AID 444); details: Jurkat NFAT-bla M1, carbachol, beta-lactamase ratio, 5 h; at 7.69 µM (top of the series) unless noted
Outline: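 Jurkat cells with NFAT-driven β-lactamase reporter and co-expressed M1 receptor, stimulated with carbachol (final 1 uM, ~EC50), compound titration, 5 h at 37 °C. CCF4 loaded 1 h at RT; 460/530 nm ratio gave %activity and AC50.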

[17] = molecular target: Cytochrome P450 2C9 (Homo sapiens) (UniProt P11712); test: qHTS Assay for Inhibitors and Substrates of Cytochrome P450 2C9 (AID 883; active means well fitted curve in the direction sought with a large enough effect; an effect the other way counts as inactive or inconclusive; further: potency means the concentration at half of the fitted maximal effect; nearly all actives have a fitted effect of over 60% in size)
Outline: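 Human CYP2C9 (10nM) with Luciferin-H at 100uM (its KM) in 25mM KPO4; compound preincubated 10 min at 37C, then NADPH regeneration for 60 min at 37C. Luciferin read by luminescence after detection reagent; normalized to 57uM sulphaphenazole as full inhibition.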

[18] = molecular target: Cytochrome P450 2D6 (Homo sapiens) (UniProt P10635); test: qHTS Assay for Inhibitors and Substrates of Cytochrome P450 2D6 (AID 891; active means well fitted curve in the direction sought with a large enough effect; an effect the other way counts as inactive or inconclusive; further: nearly all actives have a fitted effect of over 60% in size; further: potency means the concentration at half of the fitted maximal effect)
Cytochrome P450 2D6 (Homo sapiens), sequence (P10635 whole entry, looked up): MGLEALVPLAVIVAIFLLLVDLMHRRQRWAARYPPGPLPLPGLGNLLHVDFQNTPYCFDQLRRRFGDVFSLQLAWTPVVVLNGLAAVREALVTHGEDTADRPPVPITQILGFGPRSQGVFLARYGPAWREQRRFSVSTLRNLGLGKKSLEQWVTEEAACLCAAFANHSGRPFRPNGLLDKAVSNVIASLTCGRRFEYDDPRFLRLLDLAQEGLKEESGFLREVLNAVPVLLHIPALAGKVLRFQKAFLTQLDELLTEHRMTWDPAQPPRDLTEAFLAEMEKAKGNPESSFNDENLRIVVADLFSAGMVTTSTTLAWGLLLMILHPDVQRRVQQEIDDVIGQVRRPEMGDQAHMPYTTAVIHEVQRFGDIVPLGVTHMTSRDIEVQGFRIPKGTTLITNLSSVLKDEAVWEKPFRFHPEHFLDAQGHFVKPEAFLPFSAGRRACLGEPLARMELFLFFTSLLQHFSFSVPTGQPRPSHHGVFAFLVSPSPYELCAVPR
Outline: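 Luminescent read-out of luciferin formed by 5 nM human CYP2D6 demethylating 30 uM Luciferin-ME EGE (Km level) over 60 min at room temperature after NADPH regeneration addition. Data normalized to full inhibition by 1.43 uM quinidine.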

[19] = qHTS Assay for Identification of Small Molecule Antagonists for Thrombopoietin (TPO) Signaling Pathway (AID 918; active means well fitted curve in the direction sought with a large enough effect; an effect the other way counts as inactive or inconclusive; further: potency means the concentration at half of the fitted maximal effect; nearly all actives have a fitted effect of over 60% in size); details: TPO-dependent cell signaling reporter, antagonist mode
Outline: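 Antagonist mode at EC50 TPO (26 pM) in IL-3-free medium; murine Ba/F3 cells with human TPO receptor and GPIIb-promoter luciferase, 24 hrs at 37 C before luminescent detection.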

[20] = molecular target: Cytochrome P450 2C19 (Homo sapiens) (UniProt P33261); test: qHTS Assay for Inhibitors and Substrates of Cytochrome P450 2C19 (AID 899; active means well fitted curve in the direction sought with a large enough effect; an effect the other way counts as inactive or inconclusive; further: nearly all actives have a fitted effect of over 60% in size; further: potency means the concentration at half of the fitted maximal effect)
Cytochrome P450 2C19 (Homo sapiens), sequence (P33261 whole entry, looked up): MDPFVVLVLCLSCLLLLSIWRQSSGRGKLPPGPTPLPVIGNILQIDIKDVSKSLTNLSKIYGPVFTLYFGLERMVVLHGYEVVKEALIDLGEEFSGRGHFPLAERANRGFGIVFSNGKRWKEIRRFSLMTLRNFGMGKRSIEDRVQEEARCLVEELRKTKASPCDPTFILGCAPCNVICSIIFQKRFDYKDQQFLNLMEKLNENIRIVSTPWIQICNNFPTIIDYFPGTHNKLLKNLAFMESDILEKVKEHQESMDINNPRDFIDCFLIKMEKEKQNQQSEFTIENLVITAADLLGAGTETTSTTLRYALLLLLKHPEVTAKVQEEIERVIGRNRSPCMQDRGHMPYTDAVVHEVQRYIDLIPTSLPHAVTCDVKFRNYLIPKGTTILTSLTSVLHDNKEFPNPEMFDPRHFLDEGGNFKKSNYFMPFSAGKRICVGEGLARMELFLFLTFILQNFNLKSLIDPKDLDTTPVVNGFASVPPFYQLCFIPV
Outline: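 5 nM human CYP2C19 with 10uM Luciferin-H EGE (at KM) in 50mM KPO4, compound preincubated 10 min at 37C, then NADPH regeneration for 60 min at 37C. Luciferin read by luminescence after detection reagent; normalized to 57uM ketoconazole as full inhibition.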

COC(=O)[C@](C)(N)Cc1ccc(O)cc1
inactive: activity change, negative = inhibition [1] 9.7% [at 38 µM] | Potency [2] | activity, negative = inhibition [3] -6.8% [at 38 µM] | Potency [4] > 46 µM | Potency [5] > 46 µM | Potency [6] | Potency [7] | outcome [8] | Potency [9] | outcome [10] | Potency [11] | outcome [12] | outcome [13] | outcome [14] | Potency [15]

CC(C)(C)[C@@]1(O)CCN2C[C@@H]3c4ccccc4CCc4cccc(c43)[C@@H]2C1
inactive: activity change, negative = inhibition [1] -4.55% [at 38 µM] and 8.62% [at 38 µM] | activity change, negative = inhibition [16] -14.6% [at 38 µM] and -5.47% [at 38 µM] | activity, negative = inhibition [3] -1.04% [at 38 µM] and -27.5% [at 38 µM] | Potency [4] > 46 µM | Potency [5] > 46 µM | Potency [7] | Potency [11] | outcome [12] | outcome [13] | outcome [14] | Potency [15]
active: Potency [17] 1.58 µM | Potency [18] 79.4 nM and 501 nM | Potency [19] 12.6 µM

O=C(c1cc(Br)ccc1O)c1cc(Br)ccc1O
active: Potency [2] 1 µM | Potency [20] 0.199 µM
inactive: activity change, negative = inhibition [1] -21.4% | activity, negative = inhibition [3] -28% | Potency [4] > 46 µM | Potency [5] > 9.22 µM | Potency [6] | Potency [7]

CCc1cccc2c3c([nH]c12)[C@](CC)(CC(=O)O)OCC3
inactive: activity change, negative = inhibition [1] 6.07% [at 38 µM] | Potency [2] | activity change, negative = inhibition [16] -5.71% [at 38 µM] | Potency [6] | Potency [7] | Potency [18] | Potency [20]

C/C(=N\[N+](C)(C)C)c1ccc(C)c(C)c1
inactive: activity change, negative = inhibition [1] 10% | activity change, negative = inhibition [2] -16.9% [at 2.29 µM] | activity, negative = inhibition [3] 6.61% | Potency [4] > 46 µM | Potency [5] > 9.22 µM | Potency [6] | Potency [7]

FC(F)(F)c1cc(NC(=S)N2c3ccccc3-n3cccc3[C@H]2c2cccnc2)cc(C(F)(F)F)c1
inactive: activity change, negative = inhibition [1] -2.69% | activity change, negative = inhibition [16] 16.9% | activity, negative = inhibition [3] -5.05% | Potency [4] > 46 µM | Potency [5] > 9.22 µM | Potency [6] | Potency [7]
